Unmarked numbers belong to inactive results. Results filed as inconclusive are left out. Calls of active or inactive are those of the source. Unless noted, calls follow the shape of the dose curve; as a rule, active = well fitted curve in either direction with a large enough effect (not every such curve was filed as active); inconclusive = small, poorly fitted or top-dose-only effect, or another doubt; inactive = flat fitted curve, though single readings scatter.
What was measured:
[1] = target: Lysosomal acid glucosylceramidase (Homo sapiens) (UniProt P04062); assay: Glucocerebrosidase-p2 (AID 348; in the data active = potency below about 10 µM; also: potency is read from the fitted curve at half-maximal effect); conditions: purified GBA, blue fluorogenic substrate, 40 min
Summary of the method: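 Normal human glucocerebrosidase (0.2 nM) with blue fluorogenic substrate (80 uM final) in citrate/phosphate pH 5.9 with 10mM sodium taurocholate, 0.01% tween-20; 40 min RT, NaOH/glycine stop; fluorescence Ex 365/Em 440; AC50 from a titration from 0.6 nM upwards.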

[2] = AP1 Signaling Pathway (AID 357); conditions: ME-180 AP-1-bla reporter, EGF-induced, beta-lactamase ratio, 5 h; at 7.69 µM (top of the series) unless noted;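 also: ME-180 reporter cells stimulated with EGF at its EC50 level; % is scaled to controls: 0 for no effect and ±100 for the full control effect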
Summary of the method: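 In this screen, ME-180 cells in Opti-MEM with 0.5% dialyzed FBS received EC50 EGF and compound titrations for 5 h. AP-1 reporter beta-lactamase was detected via CCF4 ratio, giving AC50 for positive and negative modulators.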

[3] = NFAT Signaling Pathway (AID 444); conditions: Jurkat NFAT-bla M1, carbachol, beta-lactamase ratio, 5 h; at 7.69 µM (top of the series) unless noted;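 also: carbachol stimulus at about its EC50 of 1 µM final; % is scaled to controls: 0 for no effect and ±100 for the full control effect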
Summary of the method: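 Jurkat cells carrying an NFAT-driven β-lactamase reporter and co-transfected muscarinic M1 receptor were treated with compound plus carbachol (1 uM final, an EC50 level) for 5 h at 37 °C. CCF4 loading followed for 1 h at RT; 460/530 nm ratio gave %activity.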

[4] = Stat Signaling Pathway (AID 446); conditions: ME-180 (cervical carcinoma) SIE beta-lactamase reporter, IL-6 stimulated, 5 h; at 7.69 µM (top of the series) unless noted;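 also: ME-180 cervical cancer cells given 40 pM IL-6 alongside compound; SIE-controlled beta-lactamase reporter measured as 460/530 nm FRET emission ratio; % is scaled to controls: 0 for no effect and ±100 for the full control effect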
Summary of the method: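 Overnight-plated ME-180 cells bearing a STAT Inducible Element beta-lactamase reporter; 5 h co-exposure to compound and 40 pM IL-6; values normalized to 300 pM IL-6 and 125 nM JAK inhibitor controls.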

[5] = target: Glucocorticoid receptor (Homo sapiens) (UniProt P04150); assay: GR-GFP Redistribution (AID 450;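 active = compounds whose dose series gives a full or clear partial fitted curve of increased nuclear translocation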; also: potency is read from the fitted curve at half-maximal effect); conditions: U2OS GR-GFP nuclear translocation, laser cytometry, 2 h
[6] = target: Glucocorticoid receptor (Homo sapiens) (UniProt P04150); assay: GR-EFC Redistribution (AID 451; calls by dose curve; also: potency is read from the fitted curve at half-maximal effect); conditions: CHO-K1 GR-EFC translocation, beta-gal luminescence, 2 h
Summary of the method: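 CHO-K1 cells stably expressing nuclear-localized β-gal enzyme acceptor and GR fused C-terminally to the enzyme donor fragment; ligand-driven nuclear translocation restores β-gal by complementation. Compounds titrated up to 46 uM final, 2 h at 37 °C; luminescence read.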

[7] = target: Mitogen-activated protein kinase 10 (Mus musculus) (UniProt Q61831); assay: JNK3 AlphaScreen Assay (AID 530); conditions: JNK3 lysate, c-Jun phosphorylation; series mostly up to 11.4 µM;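 also: kinase came from lysate of stimulated human HepG2 cells; signal reports phosphorylation of biotinylated GST-cJun 1-79 at Ser73 with 10 µM ATP; % is scaled to controls: 0 for no effect and ±100 for the full control effect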
Summary of the method: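 Biotinylated GST-cJun(1-79) served as substrate for JNK3 in HepG2 lysates stimulated with IL-1beta and TNF-alpha. ATP was 10 uM final, pH 7.6. Ser73 phosphorylation was quantified by AlphaScreen (680 nm excitation).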

[8] = target: 3',5'-cyclic-AMP phosphodiesterase 4B (Homo sapiens) (UniProt Q07343); assay: qHTS Assay for Inhibitors of PDE-IV (AID 607; active = well fitted activation curve with a large enough effect in the main read-out, with a control signal flat, not every such curve was filed as active; also: % of control where 0% means no effect); conditions: HEK293 ACTOne CNG channel cells, membrane potential fluorescence; series mostly up to 22.9 µM
Summary of the method: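 Live HEK293 cells with a modified cyclic nucleotide-gated (CNG) channel report intracellular cAMP via membrane-potential dye fluorescence (ex 535/em 590 nm). Endogenous PDE-IV was targeted. Compounds were tested at up to 22.9 uM final; RO 20-1724 100 uM served as control.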

Chain of Glucocorticoid receptor (Homo sapiens) (P04150 whole entry, looked up, the tested form may be a part): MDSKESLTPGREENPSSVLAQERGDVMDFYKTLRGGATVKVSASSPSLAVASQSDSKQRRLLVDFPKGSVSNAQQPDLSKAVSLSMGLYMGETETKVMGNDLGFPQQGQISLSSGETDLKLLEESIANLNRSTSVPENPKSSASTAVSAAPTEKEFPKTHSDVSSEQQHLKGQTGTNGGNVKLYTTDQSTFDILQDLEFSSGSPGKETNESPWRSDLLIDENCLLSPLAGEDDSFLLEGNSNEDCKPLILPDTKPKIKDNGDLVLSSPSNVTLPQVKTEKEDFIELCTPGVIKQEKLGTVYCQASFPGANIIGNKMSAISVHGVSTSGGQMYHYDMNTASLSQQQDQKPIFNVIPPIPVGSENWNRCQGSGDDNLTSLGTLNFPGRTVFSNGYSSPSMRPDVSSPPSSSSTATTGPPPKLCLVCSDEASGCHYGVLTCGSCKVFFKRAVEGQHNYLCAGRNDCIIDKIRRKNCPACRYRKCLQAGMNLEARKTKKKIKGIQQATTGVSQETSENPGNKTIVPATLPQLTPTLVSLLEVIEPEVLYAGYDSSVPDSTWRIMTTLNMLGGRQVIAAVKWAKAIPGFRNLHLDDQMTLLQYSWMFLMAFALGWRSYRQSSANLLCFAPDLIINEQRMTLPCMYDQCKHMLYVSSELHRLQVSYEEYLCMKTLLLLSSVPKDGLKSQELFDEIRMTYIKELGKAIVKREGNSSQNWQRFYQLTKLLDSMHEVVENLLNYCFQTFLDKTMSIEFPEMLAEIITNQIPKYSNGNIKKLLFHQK
Chain of Lysosomal acid glucosylceramidase (Homo sapiens) (P04062 whole entry, looked up): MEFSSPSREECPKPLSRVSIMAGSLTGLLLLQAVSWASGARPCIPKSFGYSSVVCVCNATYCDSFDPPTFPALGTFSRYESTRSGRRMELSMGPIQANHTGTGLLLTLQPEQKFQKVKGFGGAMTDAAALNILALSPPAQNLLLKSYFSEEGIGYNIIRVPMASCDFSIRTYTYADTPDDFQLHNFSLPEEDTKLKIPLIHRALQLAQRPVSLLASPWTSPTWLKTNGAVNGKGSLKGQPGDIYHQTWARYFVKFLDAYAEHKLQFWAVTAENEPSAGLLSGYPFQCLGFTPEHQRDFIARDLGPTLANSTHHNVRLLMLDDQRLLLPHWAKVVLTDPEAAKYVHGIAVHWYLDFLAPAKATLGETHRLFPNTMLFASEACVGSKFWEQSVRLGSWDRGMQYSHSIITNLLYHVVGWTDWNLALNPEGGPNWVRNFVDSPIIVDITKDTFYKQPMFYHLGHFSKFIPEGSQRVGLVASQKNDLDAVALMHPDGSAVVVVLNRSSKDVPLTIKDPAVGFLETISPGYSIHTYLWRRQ
Chain of 3',5'-cyclic-AMP phosphodiesterase 4B (Homo sapiens) (Q07343 whole entry, looked up): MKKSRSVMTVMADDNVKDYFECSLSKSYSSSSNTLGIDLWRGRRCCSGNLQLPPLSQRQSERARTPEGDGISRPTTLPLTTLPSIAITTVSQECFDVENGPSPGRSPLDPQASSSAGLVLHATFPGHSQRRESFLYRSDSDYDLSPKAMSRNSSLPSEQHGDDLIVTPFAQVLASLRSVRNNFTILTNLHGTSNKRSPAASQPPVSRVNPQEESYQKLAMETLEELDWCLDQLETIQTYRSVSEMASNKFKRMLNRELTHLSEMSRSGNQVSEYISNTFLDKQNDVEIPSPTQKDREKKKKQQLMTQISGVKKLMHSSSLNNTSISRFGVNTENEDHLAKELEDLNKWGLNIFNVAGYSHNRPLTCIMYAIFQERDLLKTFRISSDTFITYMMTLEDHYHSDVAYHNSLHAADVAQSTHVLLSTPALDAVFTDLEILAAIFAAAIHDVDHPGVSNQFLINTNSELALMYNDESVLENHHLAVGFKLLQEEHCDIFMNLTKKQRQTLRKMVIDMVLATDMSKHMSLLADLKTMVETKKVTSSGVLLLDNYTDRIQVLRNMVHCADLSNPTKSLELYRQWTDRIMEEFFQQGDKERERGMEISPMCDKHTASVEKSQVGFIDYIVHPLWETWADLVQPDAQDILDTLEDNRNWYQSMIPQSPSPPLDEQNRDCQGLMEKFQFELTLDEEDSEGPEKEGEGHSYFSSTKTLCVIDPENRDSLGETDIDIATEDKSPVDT

| SMILES | Potency [1] | activity change, negative = inhibition [2] [%] | activity change, negative = inhibition [3] [%] | activity, negative = inhibition [4] [%] | Potency [5] [µM] | Potency [6] [µM] | Potency [7] | Potency [8] |
| --- | --- | --- | --- | --- | --- | --- | --- | --- |
| C[N+](C)([O-])Cc1cc(-c2ccccc2)ccc1O | > 11.4 µM | -2.32 | 1.32 | -3.36 | > 46 | > 9.22 | inactive | inactive |
| c1ccc(CN2CCC3(CC2)SSC2(CCN(Cc4ccccc4)CC2)SS3)cc1 | > 11.4 µM | 3.33 | 3.92 | -1.41 | > 46 | > 9.22 | inactive | inactive |
| [N-]=[N+]=N[C@@H]1[C@H](O)[C@H](CO)O[C@@H]1n1cnc2c(N)ncnc21 | > 11.4 µM | -7.07 | 9.28 | -12.3 | > 46 | > 9.22 | inactive | inactive |
| CCc1ccc(CCC(=O)O)nc1 | > 11.4 µM | 0.964 | -3.46 | -13.2 | > 46 | > 9.22 | inactive | inactive |
| C[N+](C)(C)CC(=O)N/N=C\c1ccncc1 | > 11.4 µM | -2.8 | 3.32 | 8.79 | > 46 | > 9.22 | inactive | inactive |
| C=CCNS(=O)(=O)c1ncnc2nc[nH]c12 | > 11.4 µM | -7.02 | -12.1 | 14.4 | > 46 | > 9.22 | inactive | inactive |
| N[C@@]1(C(=O)O)CCC[C@@H]1C(=O)O | > 11.4 µM | 6.92 | 10.2 | 9.09 | > 46 | > 9.22 | inactive | inactive |
| O=C(O)/C=C\C=C/c1ccc2c(c1)OCO2 | > 11.4 µM | 6.54 | 5.9 | 1.24 | > 46 | > 9.22 | inactive | inactive |
| Cc1cc(Cl)ccc1OCC(=O)Oc1c(Cl)c(Cl)c(Cl)c(Cl)c1Cl | > 11.4 µM | 0.808 | -13.6 | -0.45 | > 46 | > 9.22 | inactive | inactive |
| COc1cc2c(cc1O)[C@@H](c1cc(O)c(O)c(OC)c1)[C@@](O)(C(=O)O)[C@@H](CO)[C@@H]2O | > 11.4 µM | 0.0448 | -5.96 | 4.61 | > 46 | > 9.22 | inactive | inactive |
| CC(C)CN(CC#N)CC(C)C | > 11.4 µM | 6.22 | 12.7 | 5.79 | > 46 | > 9.22 | inactive | inactive |
| C[C@@H](N)/C(N)=N/O | > 11.4 µM | -1.61 | 6.7 | 5.63 | > 46 | > 9.22 | inactive | inactive |
| Nc1ccn([C@H]2O[C@H](CO)[C@@H]3[O][Sn]([c]4ccccc4)([c]4ccccc4)[O][C@H]32)c(=O)n1 | > 11.4 µM | -22.1 | -9.06 | -20.4 | > 46 | > 9.22 | inactive | inactive |
| Cc1ccc(C)c([C@@H]2NC(=O)c3ccccc3N2)c1 | > 11.4 µM | -2.78 | -14.2 | -1.94 | > 46 | > 9.22 | inactive | inactive |
| CO[C@@H]1/C=C\O[C@]2(C)Oc3c(C)c(O)c4c(O)c(c(CN5CCN(C)CC5)c(O)c4c3C2=O)NC(=O)/C(C)=C\C=C[C@@H](C)[C@@H](O)[C@H](C)[C@@H](O)[C@H](C)[C@H](OC(C)=O)[C@@H]1C | > 11.4 µM | -8.05 | 7.34 | -6.61 | > 46 | > 9.22 | inactive | inactive |
| O=C1c2cccc(O)c2C(=O)c2c(O[C@@H]3O[C@H](CO)[C@@H](O)[C@H](O)[C@@H]3O)cccc21 | 2.95 µM (active) | 29.9 | 5.22 | 8.12 | > 46 | > 9.22 | inactive | inactive |
| O=C(C[C@@H](C(=O)O)N1CCOCC1)c1ccccc1 | > 11.4 µM | 8.49 | -28.5 | -2.89 | > 46 | > 9.22 | inactive | inactive |

— PubChem BioAssay (NCATS)
